Source: PubChem BioAssay AID1454 (National Center for Advancing Translational Sciences (NCATS), 2008)
Out of some 130,000 compounds screened, about 550 (0.42%) were called active. Another 4% or so got no clear call; they are omitted. Shown is part of a subset that was picked to be rich in actives. Entries that show only a call come without a potency. Unmarked numbers belong to inactive results. Calls come from the whole dose curve; as a rule, active = well fitted inhibition curve with a large enough effect; inconclusive = small, poorly fitted or top-dose-only effect, or effect the other way; inactive = flat fitted curve, though single readings scatter.

experiment: qHTS Assay for Inhibitors of the ERK Signaling Pathway using a Homogeneous Screening Assay; Stimulation with EGF; details: HEK293-V1b, EGF-stimulated phospho-ERK AlphaScreen; series mostly up to 57.5 µM; note: nearly all actives have a fitted effect of over 55% in size
Excerpt: NIH Chemical Genomics Center [NCGC]
NIH Molecular Libraries Screening Centers Network [MLSCN]
Assay Submitter (PI): Dr. Wei Zheng, NCGC/NIH
The Ras/extracellular-signal-regulated kinase (ERK) mitogen activated protein (MAP) kinase signaling pathway (ERK1/2 cascade) plays a key role in transmitting signals from the cell surface to the nucleus (Nishida and Gotoh 1993; Chang and Karin, 2001). The cascade is initiated by the small G-protein Ras, which recruits Raf from the cytosol, where activation occurs. Alternatively, this pathway can be activated by elevating intracellular cAMP, or by activation of a receptor tyrosine kinase as epidermal growth factor receptor.
Activation of the ERK pathway is essential in increased cell division and cell survival. Sustained and constitutive activation of the ERK pathway, however, has been linked to uncontrolled cell proliferation, increased cell survival, and tumor progression. Thus, the ERK has been as an attractive target for cancer chemotherapy in the past few years (Sebolt-Leopold and Herrera, 2004). Given its physiological and pathological importance, assessment of ERK phosphorylation has been broadly performed in both basic research and drug discovery. Most assays for the measurement of ERK phosphorylation use the antibody-based detection methods, such as western blot and ELISA. These assays require multiple reagent additions with cell wash steps and are not suitable for high throughout screening.
The current cell-based ERK phosphorylation assay was performed using AlphaScreen platform. AlphaScreen is a two bead-based proximity-dependent chemical energy transfer luminescent assay platform. The assay reagents (ERK SureFire(TM) kit) were supplied from TGR BioSciences (Australia). In the presence of specific antibodies, phosphorylated ERK will bring "donor" and "acceptor" beads to a proximity range (<200 nm), and subsequently lead a chemical luminescent reaction upon exciting donor beads with 680 nm laser. To exclude the assay-related false positives, we used a biotinylated rabbit IgG to perform counter-screen. The biotinylated antibody mimics the phosphorylated ERK1/2 for bringing streptavidin coated beads and protein-A coated beads to a proximity range for the AlphaScreen detection.
NCGC Assay Protocol Summary:
HEK293 cells stably expressing type-1 vasopressin receptor (V1b) were maintained in DMEM medium (Invitrogen, Carlsbad, CA) at 37C under a humidified atmosphere containing 5% CO2 and 95% air. The medium contained 10% FBS, 2 mM L-glutamine, non-essential amino acid, pyruvate and 50 U/ml penicillin and 50 ug/ml streptomycin (Invitrogen). The aliquots of frozen cells were stored at -135C and used for the compound screening. All compounds were screened as titrations from 0.6 nM to 46 uM final concentration. Epidermal growth factor (EGF) was used to stimulate the ERK phosphorylation pathway. The ERK phosphorylation in cells was determined using an AlphaScreen assay kit provided by […]. Data were normalized to the controls for basal activity (DMSO only) and 100% activation (25 nM EGF). AC50 values were determined from concentration-response data modeled with the standard Hill equation.
(1) Seed 4 ul/well of resuspended frozen HEK293 cells containing 2000 cells in white 1536-well plates for overnight with 1% FBS at 37C under a humidified atmosphere containing 5% CO2 and 95% air.
(2) Add 23 nL compounds in DMSO solution. The final titration was 0.6 nM to 46 uM.
(3) Incubate at 37C for 30 min.
(4) Dispense 0.5uL EGF (25 nM in final)
(5) Incubate at 37C for 5 min.
(6) Dispense 0.5uL of 1:2 diluted 5x lysis buffer.
(7) Incubate at 37C for 10 min.
(8) Dispense 1.5uL of mixture of activation buffer and reaction buffer with AlphaScreen beads (streptavidin donor beads and protein-A acceptor beads, 10 ng/well for each).
(9) Incubate at room temperature for 5 hr.
(10) Detect the assay plate in an EnVision plate reader (PerkinElmer) using the AlphaScreen detection mode.
[…]
Potency is the fitted concentration of half-maximal effect.

Compound	Potency	activity change, negative = inhibition
CCCCCCCCCCCCn1ccc(=N)cc1	22.4 µM (active)	
CN1CCN(/N=C/c2c[nH]c3ccccc23)CC1		inactive
CCCCC/C=C\C/C=C\C/C=C\C=C\[C@H](CCCC(=O)O)OO		-6.51% [at 11.5 µM]
C1CC[C@H]([C@@]23C[C@H](C[C@H]4CCCN[C@H]42)[C@@H]2CCCCN2C3)NC1		-0.522% [at 11.5 µM]
Cc1cc(-c2n[nH]c(=S)n2-c2ccc(C)c(C)c2)no1	3.98 µM (active)	
N#Cc1c(Cl)c(Cl)c(Cl)c(C#N)c1Cl	3.98 µM (active)	
COC1=C[C@]23CCCN2CCc2cc4c(cc2[C@@H]3[C@@H]1O)OCO4		-6.17% [at 11.5 µM]
CNC(=O)Nc1ccc(C(O)(C(=O)OC)C(F)(F)F)cc1 (stereo not given)		inactive
Fc1ccc(C2N3CCCN23)cc1 (stereo not given)		inactive
CCCCC(=O)N/N=C/c1c(O)n(-c2ccccc2)c(=O)[nH]c1=O		inactive
O=C1CC(=O)N(Cc2ccccc2)C(=O)N1CCCCCCN1C(=O)CC(=O)N(Cc2ccccc2)C1=O		inactive
O=c1[nH]c(=O)n(-c2ccc(F)cc2)c(O)c1C=NCCN1CCCCC1		inactive
COc1ccc(-n2c(O)c(C(C)=Nc3ccc4c(c3)CCC4)c(=O)[nH]c2=O)cc1		inactive
O=c1[nH]c(=O)n(CCc2ccc(F)cc2)c(O)c1/C=N/N1CCCCC1		inactive
CC(=O)Cc1ccc(OC(C)C)cc1		inactive
